Calls of active or inactive are those of the source. How the calls were made is not given here.

This experiment deals with Estrogen receptor (Homo sapiens) (UniProt P03372). Put plainly: ERalpha ligand binders by competition, primary screen, cell-based, Cos7 ERalpha-GFP, flow cytometry (AID 1211).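 Further: 0% = DMSO vehicle wells and 100% = no E2-Alexa633 signal left.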 The following applies: fluorescent ligand competition, stronger effect = higher value. (In general: Flow cytometry measures light scatter and fluorescence of single cells or particles in a stream.)
Estrogen receptor (Homo sapiens), sequence (P03372 whole entry, looked up): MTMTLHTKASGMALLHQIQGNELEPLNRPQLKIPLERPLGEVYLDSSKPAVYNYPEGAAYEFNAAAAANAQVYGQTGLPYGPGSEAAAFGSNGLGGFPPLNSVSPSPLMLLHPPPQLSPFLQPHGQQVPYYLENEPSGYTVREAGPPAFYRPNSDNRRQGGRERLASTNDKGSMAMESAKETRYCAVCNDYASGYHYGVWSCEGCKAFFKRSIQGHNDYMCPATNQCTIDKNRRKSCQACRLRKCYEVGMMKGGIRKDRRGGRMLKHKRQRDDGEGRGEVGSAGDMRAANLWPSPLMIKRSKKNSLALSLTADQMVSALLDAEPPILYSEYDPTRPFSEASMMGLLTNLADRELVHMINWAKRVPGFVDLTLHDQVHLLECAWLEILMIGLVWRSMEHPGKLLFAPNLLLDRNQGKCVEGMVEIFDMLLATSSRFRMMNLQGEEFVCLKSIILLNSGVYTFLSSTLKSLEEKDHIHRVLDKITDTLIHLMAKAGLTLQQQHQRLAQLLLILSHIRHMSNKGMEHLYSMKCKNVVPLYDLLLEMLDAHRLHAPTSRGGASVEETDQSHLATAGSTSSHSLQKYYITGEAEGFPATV

Turning to `COc1cc(-c2nc3ccc4ccccc4c3c3c2CCC3)ccc1O`, the inhibition of ligand binding is 46% (active) (at 10 µM) and 87% (binding inhibition, at 0.1 µM).

With `CCn1nnc(NC(=O)CSc2ccc(Cl)cc2)n1`, the inhibition of ligand binding runs as follows: (at 10 µM) 7% (inactive); (binding inhibition, at 0.1 µM) 10%.

For `Cc1ccc(-c2nn(-c3ccccc3)cc2/C=N/NC(=O)c2ccc(Br)o2)cc1`, the inhibition of ligand binding reads like this: (at 10 µM) 42% (inactive); (binding inhibition, at 0.1 µM) 49%.

On to `CSc1ccc(S(=O)(=O)Nc2cccc(F)c2)cc1`, for which the inhibition of ligand binding is 45% (inactive) (at 10 µM) and 54% (binding inhibition, at 0.1 µM).

For the compound `Cc1ccc2[nH]c(=O)c(-c3nc4ccccn4c3NCc3ccco3)cc2c1`, the inhibition of ligand binding is 23% (inactive) (at 10 µM) and 16% (binding inhibition, at 0.1 µM).

For `CCc1ccc2nc(NC(=O)c3ccc4c(=O)[nH]c(CN5CCOCC5)nc4c3)sc2c1`, the inhibition of ligand binding is, setting by setting: (at 10 µM) 32% (inactive); (binding inhibition, at 0.1 µM) 9%.

With `N#CC1=C(N)OC2=C(CCC/C2=C/c2ccoc2)C1c1ccoc1` (stereo not drawn), the inhibition of ligand binding is, setting by setting: (at 10 µM) 56% (inactive); (binding inhibition, at 0.1 µM) 40%.

As to `CCOc1cc(N2CCOCC2)c(OCC)cc1NC(=O)c1cc(-c2ccco2)nc2ccccc12`, the inhibition of ligand binding is, setting by setting: (at 10 µM) 24% (inactive); (binding inhibition, at 0.1 µM) 4%.

Turning to `CCOc1ccccc1-n1nnnc1SCC(=O)NC(=O)NCc1ccco1`, the inhibition of ligand binding was 5% (inactive) (at 10 µM) and 5% (binding inhibition, at 0.1 µM).

With `CC12CCC(=O)N1C(C(=O)OCC(=O)Nc1sccc1C#N)CS2` (stereo not drawn), the inhibition of ligand binding was 47% (active) (at 10 µM) and 89% (binding inhibition, at 0.1 µM).

Turning to `Oc1ccc(-c2cn3c(n2)SCC3)cc1`, the inhibition of ligand binding was 37% (inactive) (at 10 µM) and 22% (binding inhibition, at 0.1 µM).

Take `CS(=O)(=O)c1ccc2nc(NC(=O)CCC(=O)c3cccs3)sc2c1`: the inhibition of ligand binding is 33% (inactive) (at 10 µM) and 14% (binding inhibition, at 0.1 µM).

In the case of `CCCSC1=N/C(=C\C=C\c2ccco2)C(=O)S1`, the inhibition of ligand binding is, setting by setting: (at 10 µM) 0% (inactive); (binding inhibition, at 0.1 µM) 31%.

For the compound `CC1CC(C(F)(F)C(F)(F)F)n2nc(C(=O)O)cc2N1` (stereo not drawn), the inhibition of ligand binding is, setting by setting: (at 10 µM) 9% (inactive); (binding inhibition, at 0.1 µM) 9%.

Consider `Cc1cc2oc(=O)cc(COC(=O)c3n[nH]c4ccccc34)c2cc1C`, for which the inhibition of ligand binding (at 10 µM) was 53% (inactive) and the inhibition of ligand binding (binding inhibition, at 0.1 µM) stood at 20%.

As for `Cc1ccc(C)n1-c1sccc1C(=O)O`, the inhibition of ligand binding was 36% (inactive) (at 10 µM) and 36% (binding inhibition, at 0.1 µM).

For `COc1ccc(C2=NN(C(=O)c3cccnc3)C(c3ccccc3)C2)cc1` (stereo not drawn), the inhibition of ligand binding (at 10 µM) was 37% (inactive) and the inhibition of ligand binding (binding inhibition, at 0.1 µM) was determined as 30%.

As to `Cc1occc1C(=O)NCc1cccc(CNC(=O)c2ccoc2C)c1`, the inhibition of ligand binding by setting is: (at 10 µM) 39% (inactive); (binding inhibition, at 0.1 µM) 26%.

Turning to `O=c1cc(-c2ccco2)oc2c1ccc1ccccc12`, the inhibition of ligand binding is, setting by setting: (at 10 µM) 48% (inactive); (binding inhibition, at 0.1 µM) 4%.

As to `Cc1ccc(OCCN2CCN(CC(O)Cn3c4ccccc4c4ccccc43)CC2)cc1` (stereo not drawn), the inhibition of ligand binding reads like this: (at 10 µM) 37% (inactive); (binding inhibition, at 0.1 µM) 33%.

Take `Cc1cc(C(=O)CSc2nnc(-c3ccccc3F)o2)c(C)n1Cc1cccs1`: the inhibition of ligand binding runs as follows: (at 10 µM) 69% (active); (binding inhibition, at 0.1 µM) 16%.

`O=S(=O)(NCCc1csc(-c2cccnc2)n1)c1ccc(Cl)s1`: the inhibition of ligand binding (at 10 µM) was 72% (active) and the inhibition of ligand binding (binding inhibition, at 0.1 µM) is 35%.

In the case of `Cc1ccc(-c2csc(NC(=O)c3ccno3)n2)cc1`, the inhibition of ligand binding by setting is: (at 10 µM) 60% (inactive); (binding inhibition, at 0.1 µM) 29%.

For `COC(=O)c1ccccc1NC(=O)c1noc2c1CCC2`, the inhibition of ligand binding was 25% (inactive) (at 10 µM) and 21% (binding inhibition, at 0.1 µM).

On to `CCN1CCc2nc(NC(=O)Cc3ccc4c(c3)OCCO4)sc2C1`, for which the inhibition of ligand binding is 36% (inactive) (at 10 µM) and 31% (binding inhibition, at 0.1 µM).

`Cc1cc(C)n2nc(SCc3cc(=O)oc4cc(O)ccc34)nc2n1`: the inhibition of ligand binding was 49% (inactive) (at 10 µM) and 5% (binding inhibition, at 0.1 µM).

As for `COc1ccc(OC)c(/C=N/c2oc(-c3ccco3)c(-c3ccco3)c2C#N)c1`, the inhibition of ligand binding (at 10 µM) is 25% (inactive) and the inhibition of ligand binding (binding inhibition, at 0.1 µM) turned out to be 19%.

Turning to `O=C(Oc1ccc(-c2cnc3ccccc3n2)cc1)c1ccc(Br)o1`, the inhibition of ligand binding by setting is: (at 10 µM) 58% (inactive); (binding inhibition, at 0.1 µM) 1%.

With `COc1cc2c(cc1O)CC[n+]1cc3c(OC)c(OC)ccc3cc1-2`, the inhibition of ligand binding runs as follows: (at 10 µM) 46% (inactive); (binding inhibition, at 0.1 µM) 9%.

Regarding `O=C(c1cc2ncc(Br)cn2n1)N1CCN(C(=O)c2ccco2)CC1`, the inhibition of ligand binding is, setting by setting: (at 10 µM) 2% (inactive); (binding inhibition, at 0.1 µM) 15%.

Regarding `COc1ccc(N=C2NC(=O)S/C2=C\c2ccc(N(C)C)cc2)cc1`, the inhibition of ligand binding reads like this: (at 10 µM) 39% (inactive); (binding inhibition, at 0.1 µM) 8%.

Turning to `COc1ccc2cc3c(N)nn(C(=O)Cc4ccc(Cl)cc4)c3nc2c1`, the inhibition of ligand binding (at 10 µM) is 18% (inactive) and the inhibition of ligand binding (binding inhibition, at 0.1 µM) came out at 16%.

Regarding `CC(=O)Nc1nonc1-c1nc2ccccc2n1N(C(C)=O)C(C)=O`, the inhibition of ligand binding (at 10 µM) is 44% (inactive) and the inhibition of ligand binding (binding inhibition, at 0.1 µM) came out at 59%.

For the compound `Oc1ccc(-c2nc3ccc4ccccc4c3c3c2CCC3)cc1O`, the inhibition of ligand binding is, setting by setting: (at 10 µM) 41% (inactive); (binding inhibition, at 0.1 µM) 44%.

`Oc1ccc(-c2cn3c(n2)SCC3)cc1O`: the inhibition of ligand binding by setting is: (at 10 µM) 19% (inactive); (binding inhibition, at 0.1 µM) 28%.

Take `CC(=O)Nc1ccc(OC(=O)CC2SC(=O)NC2=O)cc1` (stereo not drawn): the inhibition of ligand binding reads like this: (at 10 µM) 51% (inactive); (binding inhibition, at 0.1 µM) 60%.

For the compound `NC(=O)c1ccsc1NC(=O)COC(=O)Cc1ccsc1`, the inhibition of ligand binding is, setting by setting: (at 10 µM) 37% (inactive); (binding inhibition, at 0.1 µM) 29%.

Turning to `O=C1c2ccccc2NC(c2cccnc2)N1c1ccccc1F` (stereo not drawn), the inhibition of ligand binding runs as follows: (at 10 µM) 14% (inactive); (binding inhibition, at 0.1 µM) 35%.

`Cc1ccccc1Nc1nnc(SCC(=O)NC(=O)NCc2ccco2)s1`: the inhibition of ligand binding by setting is: (at 10 µM) 63% (inactive); (binding inhibition, at 0.1 µM) 50%.
